ST2 inh = inhibitors of human ST2 (IL1RL1) binding to IL-33. AID 1259354. AlphaLISA ST2-Fc/biotin-IL-33 interaction, 1 h. inhibition, % for hits at 17 µM. Q01638. 78,000 compounds, 2.3% hits; in the data active means inhibition above about 30%
Target sequence (Q01638 whole entry, looked up): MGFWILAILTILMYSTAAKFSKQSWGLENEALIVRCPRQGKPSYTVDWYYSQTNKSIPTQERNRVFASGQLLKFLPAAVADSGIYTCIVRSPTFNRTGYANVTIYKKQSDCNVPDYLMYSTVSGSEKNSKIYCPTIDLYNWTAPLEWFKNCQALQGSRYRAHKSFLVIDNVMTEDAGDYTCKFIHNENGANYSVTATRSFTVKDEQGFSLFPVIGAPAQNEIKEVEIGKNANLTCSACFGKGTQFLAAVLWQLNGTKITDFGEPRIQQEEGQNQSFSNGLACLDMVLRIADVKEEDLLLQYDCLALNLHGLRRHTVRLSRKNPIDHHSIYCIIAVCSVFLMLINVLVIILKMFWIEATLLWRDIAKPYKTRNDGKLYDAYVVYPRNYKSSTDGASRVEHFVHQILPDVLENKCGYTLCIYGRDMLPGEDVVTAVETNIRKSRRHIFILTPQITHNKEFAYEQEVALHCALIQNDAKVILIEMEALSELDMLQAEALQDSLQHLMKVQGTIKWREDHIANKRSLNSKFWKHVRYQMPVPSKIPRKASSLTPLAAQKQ
* = called active by the depositor; i = inactive. The sample as a whole holds a higher share of hits than the screen did.

SMILES	ST2 inh
COc1ccc(CNc2ccc3c(c2)ncn3C(C)(C)C)cc1OC	i
CCc1nnc(NC(=O)CSc2nc3c([nH]c4ccccc43)c(=O)n2C)s1	i
CC(=O)Nc1ccc(-c2nc3cc4sc(-c5ccc(NC(C)=O)cc5)nc4cc3s2)cc1	i
O=C(Nc1ccc([N+](=O)[O-])cc1Br)c1cc2ccccc2o1	i
O=C1C=CC(=O)C(C2=C3C(=O)N(CCc4ccccc4)CC(=O)N3CCC2)=C1	38%*
CCc1c(C)c(C#N)c2nc3ccccc3n2c1NCCOC	i
CC1=NN(c2ccc(Cl)c(Cl)c2)C(=O)/C1=C/c1ccccc1	i
CCCOc1ccc(NC(=O)c2ccc(OC)cc2)cc1	i
Cc1cccn2c(=O)c3cc(C(=O)NCCC(C)C)n(C)c3nc12	i
COc1ccccc1C1Nc2ccc(C(=O)c3ccccc3)cc2NC2=C1C(=O)CC(C)(C)C2 (stereo not drawn)	31%*
CN(C)c1ccc(C(=O)N(Cc2ccccc2)c2ccccn2)cc1	i
Cc1ccc(S(=O)(=O)N=C2C=C(Nc3cccc(C)c3)C(=O)c3ccccc32)cc1	84%*
COc1ccc(-n2c(O)c(C=Nc3ccc(OC)c(OC)c3)c3ccccc3c2=O)cc1	i
Cn1ccc(=O)c2cc(Br)ccc21	i
O=S(=O)(Nc1ccccn1)c1ccc(Br)cc1	i
c1ccc(C2(CNc3ccccn3)CCCC2)cc1	i
CCOC(=O)c1c(NC(=O)c2ccc(Br)s2)sc2c1CCN(C)C2	i
Cc1ccc(NS(=O)(=O)c2ccc(F)cc2)c(C)c1	i
C[C@@H]1O[C@@H](O[C@@H]2[C@@H](O)[C@H](OCCc3ccc(O)c(O)c3)O[C@H](CO[C@@H]3OC[C@](O)(CO)[C@H]3O)[C@H]2OC(=O)/C=C/c2ccc(O)c(O)c2)[C@H](O)[C@H](O)[C@H]1O	i
COc1ccc(C2=CC(=O)Nc3ccccc3S2)cc1	i
Fc1cc(Br)ccc1-n1ncnc1-c1ccc2c(c1)OCO2	i
COc1ccc(NC(=O)N2CCCC(CNC(=O)c3cccs3)C2)c(C)c1 (stereo not drawn)	i
C=CCSc1nnc2c(n1)OC1(Nc3ccccc3-2)C(=O)Nc2ccc(Br)cc21 (stereo not drawn)	i
COc1ccc2nc(SCCc3ccccc3)nc(C)c2c1	i
CCOc1ccc(N2COc3ccc(OCC)cc3C2)cc1	i
SMILES	ST2 inh
CC(=O)NC1=NC(=O)/C(=C/c2ccc(-c3cccc(Cl)c3)o2)S1	i
O=C(c1ccccc1)N1C(O)CCC12CSCC2=O (stereo not drawn)	i
O=C1C(=O)N(CCN2CCOCC2)C(c2ccc([N+](=O)[O-])cc2)C1=C(O)c1ccccc1 (stereo not drawn)	i
O=[N+]([O-])c1ccccc1CN1CCN(c2ncccn2)CC1	31%*
O=C(NCc1ccc(Cl)cc1)C(=O)Nc1ccc([N+](=O)[O-])cc1	i
CCOc1ccc(-c2nc3s/c(=C\c4ccc(Cl)cc4)c(=O)n3n2)cc1	i
Cc1ccc(S(=O)(=O)N2CCCCC2)cc1	i
Cc1cccc2oc(-c3cccc(N=Cc4cc([N+](=O)[O-])ccc4O)c3)nc12	i
O=C(CCCn1c(=O)c2sccc2n(Cc2ccc(Cl)cc2)c1=O)NCc1ccco1	i
CCOC(=O)CCSc1nc(C)c2cc(C)ccc2n1	i
CCN(CC)C(c1ccc(F)cc1)c1c(O)[nH]c(=O)[nH]c1=O (stereo not drawn)	i
O=c1c2nc3ccccc3n2c(=O)n2c1nc1ccccc12	i
CCOC(=O)C(C)(C)Sc1nc2c(c(=O)n1-c1ccc(Cl)cc1)SCC2	i
CCOC(=O)c1c(NC(=O)c2cc(-c3ccc(F)cc3)on2)sc(C)c1C	i
NC12C[C@H]3C[C@@H](C1)CC(CC(=O)O)(C3)C2	i
COC(=O)C1=C(N)OC2=C(C(=O)CC(c3ccccc3)C2)C1c1ccc(Br)cc1 (stereo not drawn)	i
CN(CCCC1CCCO1)C1CCC2(CCNCC2)CC1 (stereo not drawn)	i
Cc1ccc(-c2noc([C@@H]3C[C@@H](O)CN3Cc3cccs3)n2)cc1F	i
COc1cc(/C=C2\C(=O)N(c3ccccc3)N=C2C)ccc1OCc1ccc(F)cc1	i
COc1ccc(C(=O)NC[C@H]2O[C@@H](CO)[C@@H](O)[C@H]2N2CCN(c3ccc(F)cc3)CC2)cc1	i
O=C1C(=Cc2cccn2-c2ccccc2)C(=O)c2ccccc21	31%*
O=C(CCS(=O)(=O)c1cccc2nonc12)NCc1ccc(F)cc1	i
CC1=C[C@@H](CC#N)[C@H](C(C)C)C[C@H]1CC(=O)NCc1ccc(F)cc1	i
O=C(O)c1cccnc1SC1CC(=O)N(c2ccc(N3CCOCC3)cc2)C1=O (stereo not drawn)	i
COc1ccccc1C(=O)Oc1ccc2c(c1)C(C)=CC(C)(C)N2	i
SMILES	ST2 inh
O=C1/C(=C/c2ccc(Cl)c([N+](=O)[O-])c2)Sc2ccccc21	i
Cc1c(NC(=O)C2CC2)cccc1[N+](=O)[O-]	i
C=CCOc1ccc(C=Nc2ccc(C)c(Cl)c2)c(O)c1	92%*
COc1ccc(-c2cc(C(=O)Nc3cc(Br)ccc3O)no2)cc1	35%*
O=C1CN=C2c3ccccc3N=C(SCc3ccc(Cl)cc3)N12	i
CCOC(=O)c1cnn(-c2nc(C)nc3sc(-c4ccccc4)cc23)c1N=CN(C)C	i
O=C1CC(Nc2ccc(N3CCOCC3)cc2)C(=O)N1c1ccc2c(c1)OCO2 (stereo not drawn)	55%*
CC1=C(/C=C/c2ccc(Cl)cc2Cl)C(=O)c2ccccc2C1=O	37%*
Cc1ccnc(NC(=O)C2CCN(S(=O)(=O)c3cccc4cccnc34)CC2)c1	i
CS(=O)(=O)N1CCC(C(=O)NCc2cccs2)CC1	i
COc1ccc2nc(N=C(N)NC(=O)Nc3ccccc3)nc(C)c2c1	i
CCN(CCNS(C)(=O)=O)c1ccc(N)c(C)c1	35%*
C=CCN(C(=O)CN1CCOc2ccccc2C1)C1CCS(=O)(=O)C1 (stereo not drawn)	i
Cc1nn(C(=O)c2cccs2)c(C)c1Sc1ccc(Cl)cc1	i
O=[N+]([O-])c1cccc(C2NCCc3c2[nH]c2ccccc32)c1 (stereo not drawn)	i
O=C(c1ccccc1)c1ccc(N2CCN(C(=O)c3cccc(F)c3)CC2)c(F)c1	i
O=[N+]([O-])c1ccccc1S(=O)(=O)Nc1cccc(C(F)(F)F)c1	i
Cn1cc(C=C2C(=O)OC3(CCCCC3)OC2=O)c2ccccc21	41%*
Cc1cc(C)cc(N2C(=O)NC3CC2(C)Oc2ccccc23)c1 (stereo not drawn)	i
COc1ccccc1-c1ccnc(-n2ncc(C(=O)NCc3cccc(F)c3)c2C2CC2)n1	i
OCCC1CN(Cc2cc3ccccc3s2)CCN1C1CCCC1 (stereo not drawn)	i
CC(=O)N1CCn2c3c(c4cc(C)ccc42)CCCC31 (stereo not drawn)	i
COc1ccc(NC(=O)c2sc3nc4c(cc3c2N)CCCC4)cc1	i
O=[N+]([O-])c1ccc(N2CCN(S(=O)(=O)c3ccc(Cl)c(Cl)c3)CC2)cc1NC1CC1	30%*
O=C(NCCSc1ccccc1)c1ccc(C2SCC(=O)N2Cc2ccccc2)cc1 (stereo not drawn)	i
COc1cccc(/C=C2\CS/C(=C\c3cccc(OC)c3OC)C2=O)c1OC	39%*
COc1ccc(S(=O)(=O)N2CCN(C(c3ccccc3)c3ccccc3)CC2)cc1	i
Cc1ccc(/C=C2/SC(N3CCC(C)CC3)=NC2=O)o1	30%*
CC(C)c1ccc2c(c1)CCC1[C@](C)(C(=O)O)CCC[C@]21C (stereo partly drawn)	i
COc1cccc2sc(=NC(=O)c3nc4ccccc4s3)n(C)c12	i

Bioassay records from PubChem.
